From PubChem BioAssay come the findings set out here.

Active and inactive are the calls of the source. Unless noted, no rule for the calls is given here.

In experiment [1] the test system is XIP peptide (Xip251-270) binding. Kind of experiment: XIP fragment 251-270 binding compounds – biochemical, small-molecule microarray, fluorescence 635/667 nm, 0.1 µg/mL protein, primary screen (AID 1182). The following applies: fluorescent protein binding, 635 nm, higher = more signal, called active from +8 up or from −8 down.
In a further experiment the test system is XIP peptide (Xip251-270). Kind of experiment: compounds binding XIP fragment 251-270 – biochemical, small-molecule microarray, fluorescence 635/667 nm, 0.5 µg/mL protein, primary screen (AID 1183). The following applies: fluorescence 635 nm, higher = more signal.
The nature of experiment [2]: blood-stage malaria parasite viability loss – strain 3D7, DAPI fluorescence, 100 nL, primary screen (AID 1184).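 Also: parasites grown inside human red blood cells in medium with human serum.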 The following applies: P. falciparum 3D7 growth, 3 d, higher = more signal.
Experiment [3] has as its target Homeobox protein Hox-A13 (Mus musculus) (UniProt Q62424). Kind of experiment: disruptors of Hoxa13 oligonucleotide interaction – biochemical, fluorescence polarization, labeled oligonucleotide, primary screen (AID 1185). Particulars: Hoxa13:DNA binding, 15 min, higher = more signal, called active from +8 up or from −8 down.
Experiment [4] can be described thus: blockers of DNA damage checkpoint Chk1 activation – imaging, HeLa, hydroxyurea, phospho-Chk1 antibody, percent positive cells, primary screen (AID 1186). Particulars: hydroxyurea-induced phospho-Chk1 immunofluorescence imaging, higher = more signal.
Experiment [5] can be described thus: blockers of DNA damage checkpoint Chk1 activation – imaging, HeLa, hydroxyurea, phospho-Chk1 nuclear intensity, primary screen (AID 1187). The following applies: hydroxyurea-induced phospho-Chk1 immunofluorescence imaging, higher = more signal.

Homeobox protein Hox-A13 (Mus musculus), sequence (Q62424 whole entry, looked up): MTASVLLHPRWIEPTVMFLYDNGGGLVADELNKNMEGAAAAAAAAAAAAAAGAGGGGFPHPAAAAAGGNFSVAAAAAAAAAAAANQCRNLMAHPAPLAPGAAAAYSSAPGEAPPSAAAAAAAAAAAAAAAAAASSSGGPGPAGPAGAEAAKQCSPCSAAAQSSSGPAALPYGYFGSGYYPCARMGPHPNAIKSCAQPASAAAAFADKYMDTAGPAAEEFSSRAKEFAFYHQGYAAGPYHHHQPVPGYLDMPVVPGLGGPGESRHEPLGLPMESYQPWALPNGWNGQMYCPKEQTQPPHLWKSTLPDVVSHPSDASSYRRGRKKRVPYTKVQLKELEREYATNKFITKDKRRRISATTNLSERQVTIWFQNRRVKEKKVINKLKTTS

Take `CCCNC(=O)OC[C@H]1O[C@H](CCON=C[C@@H](OC)[C@H](C)C=CCC(=O)OC)C=C[C@@H]1Oc1ccc(OC)cc1`: the composite z-score in experiment [1] was 0.228 (inactive); in the experiment on XIP peptide (Xip251-270), 0.162. The z-score in experiment [2] was 0.232; in experiment [3] it was -5.88 (inactive).
Regarding `CCCC[C@H]1OB(O)C[C@H]2C1=C(C)C[C@H]1C(=O)N(C)C(=O)[C@H]12`, the figures for the composite z-score (in experiment [1]; in the experiment on XIP peptide (Xip251-270)) were 0.756 (inactive) and 0.608, respectively. Further, the z-score is 2.46 in experiment [2], -9.92 (active) in experiment [3], 0.327 (inactive) in experiment [4] and 0.547 (inactive) in experiment [5].
With `COc1ccc(O[C@H]2C=C[C@@H](c3ccccc3)O[C@@H]2COC(=O)CCC(C)=NOC(C)CN2CCCCc3nc(C)c(C)cc32)cc1` (some centres not stated), the composite z-score in experiment [1] is 0.422 (inactive); in the experiment with XIP peptide (Xip251-270) it was -0.674. For the same compound, the z-score in experiment [2] was -1.34; in experiment [3], -2.19 (inactive).
Take `C=CC[C@]1(C(=O)NCc2ccccc2)N=C(c2ccc(OCCCO)cc2)O[C@H]1c1ccccc1`: the composite z-score is 1.55 (inactive) in experiment [1] and 0.776 with XIP peptide (Xip251-270). The z-score was -2.05 in experiment [2], -6.34 (inactive) in experiment [3], 0.0635 (inactive) in experiment [4] and 0.896 (inactive) in experiment [5].
Turning to `CC(CCN1CCc2nc(-c3ccccc3)c(-c3ccccc3)cc2C1)=NOC(C)CN1CCCCc2nc(C)c(C)cc21` (configuration not stated), the composite z-score in experiment [1] is 0.685 (inactive); with XIP peptide (Xip251-270), 0.312. In addition, the z-score is 0.0201 in experiment [2] and -4.25 (inactive) in experiment [3].
Regarding `CC(=O)OC[C@H]1O[C@H](C#CCCCc2ccccc2)C=C[C@@H]1OC(C)=O`, the composite z-score in experiment [1] was 1.05 (inactive); in the experiment with XIP peptide (Xip251-270) it was 0.505. For the same compound, the z-score in experiment [2] is -0.107; in experiment [3] it was -5.95 (inactive).
As for `CO[C@@H]1COC(=O)CC=C[C@@H](C)COC(=O)[C@H](COCc2ccccc2)NC(=O)CC=C[C@H]1C`, the composite z-score is 0.0912 (inactive) in experiment [1] and -0.453 in the experiment with XIP peptide (Xip251-270). Besides, the values for the z-score in experiment [2] and in experiment [3] were -1.02 and -0.119 (inactive), respectively.
In the same order, the values of `CC[C@@H](c1ccccc1)n1c(=O)n2n(c1=O)[C@H]1[C@H](O)[C@@H]3O[C@@H]3C(=NOCC(C)C)[C@H]1CC2` are -0.242 (inactive), 0.68, -0.265 and -2.28 (inactive).
On to `CC(C)[C@@H](OCc1ccccc1)[C@H](C)C=NOC[C@@H](C)[C@H](OCc1ccccc1)C(C)C`, for which the composite z-score was 0.468 (inactive) in experiment [1] and -0.185 in the experiment with XIP peptide (Xip251-270). For the same compound, the z-score in experiment [2] is 0.128; in experiment [3], 0.24 (inactive).
For the compound `NCCCCCNC(=O)[C@@H]1C[C@@H]2C(=O)N3CCC[C@H]3C(=O)N2[C@@H]1c1cccc(OCCO)c1`, the composite z-score in experiment [1] was 0.536 (inactive); with XIP peptide (Xip251-270) it was -0.0496. In addition, the z-score in experiment [2] was 0.398; in experiment [3], -3.71 (inactive); in experiment [4], 0.0592 (inactive); in experiment [5] it was 0.182 (inactive).
For the compound `CC(C)NC(=O)[C@@H]1c2ccccc2C(=O)N(CC23CC4CC(CC(C4)C2)C3)[C@H]1c1ccc(CO)cc1`, the figures for the composite z-score (in experiment [1]; in the experiment with XIP peptide (Xip251-270)) were 0.166 (inactive) and 0.661, respectively. Besides, the z-score in experiment [2] is -1.84; in experiment [3] it was -4.68 (inactive); in experiment [4], -0.111 (inactive); in experiment [5], -0.0146 (inactive).
With `CCc1cc2c(nc1CC)CCN(CCC(C)=NO[C@@H](C)c1cc(-c3c(C)cc(C)cc3C)no1)C2`, the composite z-score in experiment [1] was -0.712 (inactive); with XIP peptide (Xip251-270), 0.325. Further, the z-score in experiment [2] was 0.319; in experiment [3], -2.85 (inactive).
In the case of `O=C1C[C@@H](O)[C@@H](O)[C@@H]2[C@@H]3C(=O)N(c4ccc(F)cc4F)C(=O)[C@@H]3CC[C@@H]12`, the composite z-score was 0.0164 (inactive) in experiment [1] and -0.0741 in the experiment on XIP peptide (Xip251-270). For the same compound, the z-score in experiment [2] was 0.452; in experiment [3] it was -0.595 (inactive).
In the case of `C[C@H](c1ccccc1)N1C(=O)[C@H]2[C@@H]3C(=CC[C@H]2C1=O)C(=O)[C@H]1O[C@H]1[C@H]3O`, the composite z-score in experiment [1] is -0.584 (inactive); in the experiment with XIP peptide (Xip251-270) it was 0.008. In addition, the z-score in experiment [2] was -1.23; in experiment [3], -6.83 (inactive).
Regarding `C=COC[C@H]1CN2[C@@H](CC[C@@H](C)[C@@H]2c2ccc(Br)cc2)C(=O)O1`, the composite z-score is 0.299 (inactive) in experiment [1] and 0.719 in the experiment with XIP peptide (Xip251-270). In addition, the z-score in experiment [2] was 0.0315; in experiment [3], -2.37 (inactive).
In the same order, the values of `O=C1[C@H]2[C@H]3[C@H](O)[C@H](O)CC(=NO[C@@H]4O[C@H](CO)[C@@H](O)[C@H](O)[C@H]4O)[C@H]3CC[C@H]2C(=O)N1Cc1ccccc1` are -0.175 (inactive), 0.588, -1.19 and -1.28 (inactive).
As for `CC1(C)OCC(C(O)C2=CCCCC2=O)CO1` (configuration not stated), the composite z-score in experiment [1] was 0.563 (inactive); in the experiment on XIP peptide (Xip251-270), 0.446. For the same compound, the z-score in experiment [2] is -0.831; in experiment [3], -2.61 (inactive).
For `Cc1cc(C)c(-c2cc([C@H](C)ON=C3[C@H]4CCn5c(=O)n(-c6ccccc6)c(=O)n5[C@H]4[C@H](O)[C@@H]4O[C@H]34)on2)c(C)c1`, the values for the composite z-score (in experiment [1]; in the experiment on XIP peptide (Xip251-270)) were 2.08 (inactive) and 0.0933, respectively. For the same compound, the z-score was 0.173 in experiment [2] and -4.69 (inactive) in experiment [3].
For `CC(=O)OC[C@H]1O[C@@H](ON=C(C)CCN2CCc3nc(-c4ccccc4)c(-c4ccccc4)cc3C2)[C@H](OC(C)=O)[C@@H](OC(C)=O)[C@@H]1OC(C)=O`, the composite z-score in experiment [1] is 0.0113 (inactive); with XIP peptide (Xip251-270) it was 0.71. Besides, the z-score in experiment [2] was -1.08; in experiment [3], -5.05 (inactive).
Consider `CCOC(=O)CCN1C(=O)[C@H]2[C@H]3[C@H](O)[C@H](O)CC(=O)[C@H]3CC[C@H]2C1=O`, for which the composite z-score was -0.245 (inactive) in experiment [1] and 0.23 in the experiment with XIP peptide (Xip251-270). The figures for the z-score in experiment [2] and in experiment [3] were -1.18 and 0.804 (inactive), respectively.
On to `O=C1[C@H]2[C@H]3[C@H](O)[C@H](O)CC(=NO[C@@H]4O[C@H](CO)[C@@H](O)[C@H](O)[C@H]4O)[C@H]3CC[C@H]2C(=O)N1Cc1ccc2c(c1)OCO2`, for which the figures for the composite z-score (in experiment [1]; with XIP peptide (Xip251-270)) were -0.0799 (inactive) and 0.0812, respectively. Also, the z-score is 0.185 in experiment [2] and -0.567 (inactive) in experiment [3].
